Measured values taken from PubChem BioAssay (Tox21).
Records with an inconclusive call do not appear. Activity calls are given as the source filed them. The call rests on the fitted dose curve; in most records, active means well fitted cell-killing curve with a large enough effect in the repeat runs; inconclusive means weak or mixed curves; inactive means flat fitted curve, though single readings scatter.

assay: qHTS RealTime-Glo MT Cell Viability Assay in HepG2 cells - 24 hour (AID 1224867); conditions: RealTime-Glo luminescence; series mostly up to 76.8 µM; activity change, negative = cytotoxicity: at the top concentration; further: nearly all actives have a fitted effect of over 50% in size
Excerpt: U.S. Tox21 Program National Center for Advancing Translational Sciences [NCATS] NIH Chemical Genomics Center [NCGC] U.S. Environmental Protection Agency [EPA] National Institutes of Environmental Health Sciences [NIEHS] National Toxicology Program [NTP] U.S. Food and Drug Administration [FDA] Tox21 Assay Overview: Measure of cell viability is critical in the cell-base assay. Analysis of cell viability is necessary for the characterization of cell responses to cytotoxic drugs and environmental stress. A RealTime-Glo MT Cell Viability Assay to monitor cell viability in real time of continues cell culture during 40 hours of compound treatment was used to screen Tox21 10K library compounds in HepG2 cells. The RealTime-Glo MT Cell Viability Assay is a nonlytic, homogeneous, bioluminescent method to measure cell viability in real time using a simple, plate-based method. The assay involves adding NanoLuc luciferase and a cell-permeant prosubstrate to cells in culture. Viable cells reduce the proprietary prosubstrate to generate a substrate for NanoLuc luciferase. This substrate diffuses from cells into the surrounding culture medium, where it is rapidly used by the NanoLuc Enzyme to produce a luminescent signal. The signal correlates with the number of viable cells, making the assay well suited for cytotoxicity studies.
Tox21 Assay Protocol Summary: The mixture of HepG2 cell suspension and reagents were dispensed at 600cells/6 ul/well in 1536-well tissue culture treated black solid bottom plates using a Multidrop dispenser. After the assay plates were incubated at a 37 C/5% CO2 incubator for 5 hours, 23 nL of compounds dissolved in DMSO, positive and negative controls was transferred to the assay plate by a pintool work station. The plates were incubated at 37 C for 40 hours. The luminescence intensity were measured at 0h, 8h, 16h, 24h, 32h and 40h time points using ViewLux plate reader during compound treatment.
On the % scale 0 is the no-effect control and ±100 the full control effect.

SMILES | activity change, negative = cytotoxicity
C=CCCCCCCCCC(=O)OCC | 0.0455% (inactive)
NC(=O)NC1N=C([O][Al])NC1=O (stereo not given) | 1.67% [at 35.3 µM] (inactive)
C=C(C)C(=O)OCC(O)CO (stereo not given) | -0.284% [at 35.3 µM] (inactive)
CCOC(=O)COc1cc(-n2ncc(C(F)(F)F)c(C)c2=O)c(F)cc1Cl | -1.29% (inactive)
CC(C)C(=O)OC(=O)C(C)C | 1.55% (inactive)
CC(C)NNC(=O)c1ccncc1 | -0.0221% [at 35.3 µM] (inactive)
CN(C)CCCN(C)CCCN(C)C | -0.826% (inactive)
O=Cc1cccc(Br)c1 | 0.429% (inactive)
CC(C)(C)C(=O)c1ccccc1 | 2.53% (inactive)
C=COC(=O)C(C)(CC)CCC(C)C (stereo not given) | 1.31% (inactive)
CC/C=C\CCOC(C)OCC (stereo not given) | 1.76% [at 35.3 µM] (inactive)
CCOCC(C)O (stereo not given) | 0.345% (inactive)
CCCOC(=O)CC | 0.956% (inactive)
Cc1nc(C2CCCCC2)c(-c2ccc(S(N)(=O)=O)c(F)c2)o1 | -22.2% [at 35.3 µM] (inactive)
CC[N+](C)(CC)CCOC(=O)C1c2ccccc2Oc2ccccc21 | 2.44% [at 35.3 µM] (inactive)
CCCCCC(=O)OCCc1ccccc1 | -0.846% (inactive)
C=CCOCC(O)CO (stereo not given) | -0.513% (inactive)
CC(C)=CCC/C(C)=C/C#N | 0.858% (inactive)
CC[N+](CC)(CC(=O)Nc1c(C)cccc1C)Cc1ccccc1 (tested in a mixture with another compound) | 1.66% [at 35.3 µM] (inactive)
CC(C(=O)O)c1cccc(Oc2ccccc2)c1 (stereo not given) | 1.41% [at 35.3 µM] (inactive)

SMILES | activity change, negative = cytotoxicity
CCOc1ccc2nc(S(N)(=O)=O)sc2c1 | -1.77% [at 35.3 µM] (inactive)
CCC(C)(CN(C)C)OC(=O)c1ccccc1 (stereo not given) | 0.713% [at 35.3 µM] (inactive)
O=S(=O)(O)c1cccc2ccccc12 | 0.698% (inactive)
Clc1cc(Cl)c(Cl)nc1Cl | -2.99% (inactive)
COc1cc(C)nc(-n2nc(C)cc2OC)n1 | 1.25% [at 35.3 µM] (inactive)
C[N+]1(CC2COC(c3ccccc3)(c3ccccc3)O2)CCCCC1 (stereo not given) | -0.511% [at 15.8 µM] (inactive)
Cc1ccnc(NS(=O)(=O)c2ccc(N)cc2)n1 | -1.53% [at 35.3 µM] (inactive)
C[N+]12CCC(CC1)C(OC(=O)C(O)(c1ccccc1)c1ccccc1)C2 (stereo not given) | 0.0533% [at 35.3 µM] (inactive)
O=C(CO)[C@@H](O)[C@H](O)[C@H](O)CO | 0.995% (inactive)
OCCc1ccccn1 | 2.06% (inactive)
CC(C)(C)c1ccc(-c2ccc(C(C)(C)C)cc2)cc1 | 2.07% (inactive)
Nc1ccn([C@@H]2O[C@H](CO)[C@@H](O)C2O)c(=O)n1 (stereo not given in full) | -0.113% (inactive)
COc1cc2c(cc1OC)-c1cc3ccc(OC)c(OC)c3c[n+]1CC2 | -9.99% (inactive)
CCN(CC#N)c1cccc(C)c1 | 1.47% (inactive)
CCN(Cc1ccccc1)c1ccccc1 | -11.3% (inactive)
CO/N=C(\C(=O)N[C@@H]1C(=O)N2C(C(=O)O)=C(CSc3nc(=O)c(O)nn3C)CS[C@H]12)c1csc(N)n1 | 0.954% [at 35.3 µM] (inactive)
O=C(CO)[C@@H](O)[C@H](O)[C@@H](O)CO | 4% [at 35.3 µM] (inactive)
CCOC(=O)CCC(=O)OCC | 0.552% (inactive)
O=C(O)CC(C(=O)O)S(=O)(=O)O (stereo not given) | 1.61% (inactive)
NO | -0.76% (inactive)
